Assay outcomes deposited in PubChem by several laboratories.
Shown are actives, neighbours in structure and some others; about 6.2% of the full set was active somewhere.
GRIN3A LBD mod: NR3A (human) ligand-binding domain modulation; Tm shift relative to glycine control, % at 25 µM; 340,000 compounds, 2.5% hits; NR3A LBD differential scanning fluorimetry, Tm shift; 0% = protein alone, 100% = glycine-bound protein;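 active = melting temperature shift of at least 10% of the positive control shift, at one fixed dose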
AI-2 QS modul: Vibrio harveyi AI-2 quorum sensing modulation; Vibrio harveyi JMH597 AI-2 luminescence/OD600 ratio, 9 h; active compounds read low; strain lacks LuxN and CqsS sensors; 0 = neutral-control median; activity change, % at 7.5 µM; 300,000 compounds, 0.4% hits; in the data active = activity change below about -75%, passing the limit was not always enough;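 also: luminescence divided by OD600 gain over 9 h not by final OD600 alone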
NTR1 agonist: agonists of human neurotensin receptor NTR1. P30989. NTR1-U2OS beta-arrestin-GFP spot imaging, agonist mode. activation, % at 20 µM. 330,000 compounds, 0.17% hits;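 active = activation at or above 40% of the spot to cytoplasm intensity ratio, with at least 20 cells analyzed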
Target sequence (P30989 whole entry, looked up): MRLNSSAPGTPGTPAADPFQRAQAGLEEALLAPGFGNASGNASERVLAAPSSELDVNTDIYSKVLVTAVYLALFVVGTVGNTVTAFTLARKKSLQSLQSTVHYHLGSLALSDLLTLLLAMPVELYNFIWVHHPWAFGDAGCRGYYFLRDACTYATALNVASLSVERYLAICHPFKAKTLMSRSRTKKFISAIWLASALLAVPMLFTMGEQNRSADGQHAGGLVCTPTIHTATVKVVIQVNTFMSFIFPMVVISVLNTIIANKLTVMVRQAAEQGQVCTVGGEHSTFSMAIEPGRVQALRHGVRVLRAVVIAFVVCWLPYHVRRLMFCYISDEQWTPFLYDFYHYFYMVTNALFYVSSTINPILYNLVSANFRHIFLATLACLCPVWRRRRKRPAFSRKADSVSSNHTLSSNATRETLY
Cardio protect: myocardial damage modulation in H9c2 cells. protection from H2O2 cell death, % at 20 µM. H9c2 cardiomyocytes, H2O2 injury protection, ATPLite, 2 h. 360,000 compounds, 0.63% hits;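 active = compounds giving at least 50% protection of heart cells from peroxide-induced death in the single-dose screen, raw or plate-pattern-corrected value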
SUMO Mot1 rescue: SUMOylation pathway inhibition by Mot1-301 growth rescue. S. cerevisiae Mot1-301 growth rescue, ATP luminescence, 38.5C; percent above DMSO median, 100 means doubled. growth rescue, % at 18.8 µM. 320,000 compounds, 1% hits. AID 2716;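 active = every valid replicate shows activation above 250% relative to neutral control wells; inactive = the rest, any valid replicate at or below 250%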
AHR act: activates the human aryl hydrocarbon receptor; P35869; AHR-responsive luciferase reporter cells, luminescence; activation, % at 5 µM; 320,000 compounds, 2.5% hits; AID 2796; in the data active = activation above about 47%
AHR act cf: human AHR activation, confirmation | human cells, AHR-responsive luciferase reporter, luminescence | 2,300 compounds, 87% hits | activation, % at 9 µM | shares compounds with AHR act; in the data active = activation above about 49%;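 also: HepG2 hepatoma cells carrying a DRE-driven firefly luciferase reporter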
PXR counter: PXR activation, counter-screen for AHR activators | shares compounds with AHR act | cell-based PXR reporter, luciferase luminescence | activation, % at 11.6 µM | 2,300 compounds, 88% hits; in the data active = activation above about 11%;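 also: human hepatoma DPX-2 cells expressing full-length human PXR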
Of the large screens only hits and unclear results are named; the others gave an inactive call (follow-up assays come after a bar, where shown).

O=C(N/N=C/c1ccc(OCCCF)cc1)c1cc(OCC(F)(F)F)ccc1OCC(F)(F)F	none
CC(C)Cc1nnc(NC(=O)CCC(=O)NCCc2ccc(Cl)cc2)s1	none
O=[N+]([O-])c1ccccc1-c1nc(-c2ccc(Br)o2)no1	AHR act 112 | AHR act cf 109 | PXR counter 47
NC(=O)c1nsc(C(=O)N(c2cccc(F)c2)C(C(=O)NC2CCCC2)c2ccc(O)cc2)c1N (stereo not given)	none
O=C1N/C(=N\c2ccccn2)SC1Cc1ccccc1Cl (stereo not given)	AHR act 80 | AHR act cf 89 | PXR counter 34
O=C(Nc1ccccc1)c1cc([N+](=O)[O-])ccc1Cl	AHR act 88 | AHR act cf 95 | PXR counter 14
O=S(=O)(c1ccc2c(c1)CCN2)N1CCCC1	none (no result: AI-2 QS modul)
C=CCNC(=S)N/N=C/c1ccc(-c2ccc(Br)cc2)o1	GRIN3A LBD mod 16, AHR act 81 | AHR act cf 132 | PXR counter 19
C/C=C/c1cccc(-c2nc(C(=O)NC3CCC3)cc3c2[C@@H](CCO)N(S(=O)C(C)(C)C)C3)c1 (stereo not given in full)	none (no result: GRIN3A LBD mod, AI-2 QS modul, NTR1 agonist, SUMO Mot1 rescue, AHR act)
Cc1cc(C)c[n+](CC(=O)c2ccccc2)c1	none (no result: AHR act)
C=CCOC(=O)c1[nH]c2c(c1C)C(=O)CC(c1ccco1)C2 (stereo not given)	AHR act 103 (no result: Cardio protect) | AHR act cf inactive | PXR counter 195
O=C(Nc1cccc(S(=O)(=O)N2CCCCCC2)c1)c1ccc2c(c1)OCO2	AHR act 82 | AHR act cf 62 | PXR counter 164
COCCn1c(SCC(=O)Nc2ccccc2OC)nc2c([nH]c3ccccc32)c1=O	AHR act 85 | AHR act cf 84 | PXR counter 179
COc1ccc(-c2nnc(SCC(=O)NCc3cccs3)n2C)cc1	none
C=CCn1c(SCCC)nc2sc3c(c2c1=O)CCc1ccccc1-3	none
N#C/C(=C1/CCCCCN1)c1nc2ccccc2[nH]1	AHR act 115 | AHR act cf 144 | PXR counter 48
O=C(NC(=S)NCCc1ccccn1)c1ccccc1	AHR act 100 | AHR act cf 62 | PXR counter 12
COc1cccc(-c2csc(N3CCN(CC(=O)NNC(=O)c4ccc(Br)cc4)CC3)n2)c1	none
CCCCOc1ccc(S(=O)(=O)NC(=O)C2(C)CCN2C(=O)Cc2cccs2)cc1 (stereo not given)	none (no result: GRIN3A LBD mod, AI-2 QS modul, NTR1 agonist, SUMO Mot1 rescue, AHR act)
C=CCc1c(C)nc(-c2ccccc2)nc1Nc1ccccc1O	AHR act 121 | AHR act cf 88 | PXR counter 134
COc1ccc2ccccc2c1/C=N/NC(=O)c1cccc([N+](=O)[O-])c1	none
CCN(CC)CCNC(=O)c1c(O)c2c([nH]c1=O)CCCC2	none
O=C1NC(c2cccs2)Nc2sc3c(c21)CCCC3 (stereo not given)	AHR act 93 | AHR act cf 128 | PXR counter 37
Oc1[nH]c2ccccc2c1N=Nc1ccc(F)cc1	AHR act 94 | AHR act cf 91 | PXR counter inactive
COc1cc2c(cc1NC(=O)C(C)OC(=O)/C=C/c1ccc(OC(F)F)cc1)oc1ccccc12 (stereo not given)	AHR act 144 (no result: SUMO Mot1 rescue) | AHR act cf 107 | PXR counter 30
COc1cc(-c2nc(-c3ccc(Br)o3)no2)cc(OC)c1OC	AHR act 91 | AHR act cf 84 | PXR counter 14
CC/C(=N/Nc1ccc(Cl)cc1)c1cnnc(SC)n1	GRIN3A LBD mod 17, AHR act 98 | AHR act cf 94 | PXR counter 12
CCN(c1ccc(NC(=O)COC(=O)C(C)N=C2NS(=O)(=O)c3ccccc32)cc1)C(C)C (stereo not given)	none (no result: AI-2 QS modul, SUMO Mot1 rescue, AHR act)
Cc1nn(CC(=O)NCC(C)c2ccccc2)c(=O)c2cccn12 (stereo not given)	none
CN(C)Cc1c(-c2ccc(Cl)cc2)nc2ccc(Cl)cn12	AHR act 133 | AHR act cf 109 | PXR counter 12
